# Results taken from the supplement of paper PMC12645437, “Orthogonal IMiD-Degron Pairs Induce Selective Protein Degradation in Cells” (ACS Chemical Biology, 2025).
# The full ranking holds about 8,300 sequences; the median of “log2 fold change of degron read counts, EGFP-low vs EGFP+ sorted cells (limma voom), compound-induced degradation” is about -1.1, and the highest 2% start at about 3.2. This excerpt belongs to a sample that is enriched for the highest values.
# T1: CRBN, Q96SW2
# T1 chain: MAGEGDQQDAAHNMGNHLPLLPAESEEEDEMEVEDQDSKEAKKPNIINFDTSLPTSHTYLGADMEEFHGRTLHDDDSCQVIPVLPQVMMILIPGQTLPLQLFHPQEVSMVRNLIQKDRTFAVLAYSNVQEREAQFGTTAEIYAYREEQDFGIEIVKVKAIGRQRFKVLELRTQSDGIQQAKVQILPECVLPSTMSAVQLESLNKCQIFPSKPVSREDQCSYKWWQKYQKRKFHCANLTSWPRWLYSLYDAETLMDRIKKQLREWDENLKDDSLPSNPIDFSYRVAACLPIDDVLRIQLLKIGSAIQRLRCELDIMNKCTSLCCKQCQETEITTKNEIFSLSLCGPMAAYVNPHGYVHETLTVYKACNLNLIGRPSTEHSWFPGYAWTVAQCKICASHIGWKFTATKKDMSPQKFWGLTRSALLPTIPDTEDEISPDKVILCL
# Target: T1, CRBN, Q96SW2
# Assay: log2 fold change of degron read counts, EGFP-low vs EGFP+ sorted cells (limma voom), compound-induced degradation; higher = more compound-induced degradation of the degron-EGFP fusion; degrons are variants of IKZF1/3 zinc finger 2; compound dose not given here
# Settings: Jurkat, 18 h
# [1] = compound: compound 19 (5-tert-butyl-thalidomide)
# [2] = compound: compound 22 (5-morpholino-thalidomide)
# [3] = compound: compound 33 (diphenyl IMiD analogue)
# 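Note: pooled lentiviral library of zinc finger degron-EGFP fusions in mCherry-positive Jurkat cells, FACS-sorted after compound exposure, with degron abundance counted by next-generation sequencing.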
Sequence,log2 fold change of degron read counts [1],log2 fold change of degron read counts [2],log2 fold change of degron read counts [3],log2 fold change of degron read counts (compound: thalidomide)
"FICDICGARFTQKGNLLRHIKL [46F_47I_49D_50I_52G_53A_54R_55F_67L_, Q9UKT9]",-0.557,1.75,0.63,1.41
"FGCNVCGAWFTQKGNLLRHIKL [46F_47G_49N_50V_52G_53A_54W_55F_67L_, Q9UKT9]",-1.56,-2,-0.753,-1.74
"FFCDICGAYFTQKGNLLRHIKL [46F_47F_49D_50I_52G_53A_54Y_55F_67L_, Q9UKT9]",2.55,1.36,-0.119,-1.9
"FRCPICGAGFTQKGNLLRHIKL [46F_47R_49P_50I_52G_53A_54G_55F_67L_, Q9UKT9]",2.23,1.8,2.28,1.55
"FKCPICGAGFTQKGNLLRHIKL [46F_47K_49P_50I_52G_53A_54G_55F_67L_, Q9UKT9]",2.08,-0.359,-0.702,0.6
"FWCPICGAGFTQKGNLLRHIKL [46F_47W_49P_50I_52G_53A_54G_55F_67L_, Q9UKT9]",3.3,2.73,1.87,0.518
"FVCPICGAGFTQKGNLLRHIKL [46F_47V_49P_50I_52G_53A_54G_55F_67L_, Q9UKT9]",1.09,3.08,2.04,2.98
"FSCPICGAGFTQKGNLLRHIKL [46F_47S_49P_50I_52G_53A_54G_55F_67L_, Q9UKT9]",2.83,1.27,1.76,0.755
"FYCPICGAGFTQKGNLLRHIKL [46F_47Y_49P_50I_52G_53A_54G_55F_67L_, Q9UKT9]",2.99,2.02,2.1,-0.123
"FLCPICGAGFTQKGNLLRHIKL [46F_47L_49P_50I_52G_53A_54G_55F_67L_, Q9UKT9]",1.86,0.187,1.6,1.01
"FGCPICGAGFTQKGNLLRHIKL [46F_47G_49P_50I_52G_53A_54G_55F_67L_, Q9UKT9]",3.28,1.32,2.32,0.446
"FQCPICGAGFTQKGNLLRHIKL [46F_47Q_49P_50I_52G_53A_54G_55F_67L_, Q9UKT9]",2.39,2.05,1.77,3.69
"FTCPICGAGFTQKGNLLRHIKL [46F_47T_49P_50I_52G_53A_54G_55F_67L_, Q9UKT9]",1.55,2.19,2.35,2.4
"FDCPICGAGFTQKGNLLRHIKL [46F_47D_49P_50I_52G_53A_54G_55F_67L_, Q9UKT9]",2.33,-0.146,0.564,1.11
"FACPICGAGFTQKGNLLRHIKL [46F_47A_49P_50I_52G_53A_54G_55F_67L_, Q9UKT9]",3.61,1.67,0.663,0.803
"FECDQCGAYFTQKGNLLRHIKL [46F_47E_49D_50Q_52G_53A_54Y_55F_67L_, Q9UKT9]",-2.99,-3.59,-2.13,-2.26
"FGCDQCGATFTQKGNLLRHIKL [46F_47G_49D_50Q_52G_53A_54T_55F_67L_, Q9UKT9]",-1.78,-2.27,-1.3,-2.71

Sequence,log2 fold change of degron read counts [1],log2 fold change of degron read counts [2],log2 fold change of degron read counts [3],log2 fold change of degron read counts (compound: thalidomide)
"FWCEICGAFFTQKGNLLRHIKL [46F_47W_49E_50I_52G_53A_54F_55F_67L_, Q9UKT9]",3.03,3.13,2.12,-0.452
"FTCPICGAIFTQKGNLLRHIKL [46F_47T_49P_50I_52G_53A_54I_55F_67L_, Q9UKT9]",-0.365,1.34,2.33,2.71
"FFCDICGALFTQKGNLLRHIKL [46F_47F_49D_50I_52G_53A_54L_55F_67L_, Q9UKT9]",2.27,1.43,0.356,-1.44
"FKCPVCGAEFTQKGNLLRHIKL [46F_47K_49P_50V_52G_53A_54E_55F_67L_, Q9UKT9]",-1.33,-1.7,-2.52,-0.999
"FNCNICGAAFTQKGNLLRHIKL [46F_47N_49N_50I_52G_53A_54A_55F_67L_, Q9UKT9]",1.61,0.951,0.00357,-0.128
"LHCPICGFHCTQKGNLLRHIKL [46L_47H_49P_50I_52G_53F_54H_55C_67L_, Q9UKT9]",2.33,2.45,2.55,1.95
"LVCPICGFHCTQKGNLLRHIKL [46L_47V_49P_50I_52G_53F_54H_55C_67L_, Q9UKT9]",0.161,2,1.81,2.57
"LNCPICGFHCTQKGNLLRHIKL [46L_47N_49P_50I_52G_53F_54H_55C_67L_, Q9UKT9]",1.34,0.56,0.934,1.12
"LSCPICGFHCTQKGNLLRHIKL [46L_47S_49P_50I_52G_53F_54H_55C_67L_, Q9UKT9]",2.37,2.02,2.39,2.28
"LFCPICGFHCTQKGNLLRHIKL [46L_47F_49P_50I_52G_53F_54H_55C_67L_, Q9UKT9]",2.94,3.37,2.6,1.88
"LYCPICGFHCTQKGNLLRHIKL [46L_47Y_49P_50I_52G_53F_54H_55C_67L_, Q9UKT9]",3.13,3.49,2.61,1.83
"LDCPICGFHCTQKGNLLRHIKL [46L_47D_49P_50I_52G_53F_54H_55C_67L_, Q9UKT9]",1.47,0.38,0.522,1.41
"LQCPICGFHCTQKGNLLRHIKL [46L_47Q_49P_50I_52G_53F_54H_55C_67L_, Q9UKT9]",0.55,1.17,1.51,3.3
"LTCPICGFHCTQKGNLLRHIKL [46L_47T_49P_50I_52G_53F_54H_55C_67L_, Q9UKT9]",1.1,2.57,2.47,2.78
"LWCPICGFHCTQKGNLLRHIKL [46L_47W_49P_50I_52G_53F_54H_55C_67L_, Q9UKT9]",2.74,3.54,2.74,1.65
"LMCPICGFHCTQKGNLLRHIKL [46L_47M_49P_50I_52G_53F_54H_55C_67L_, Q9UKT9]",0.0156,1.21,2.51,2.06
"LECPICGFHCTQKGNLLRHIKL [46L_47E_49P_50I_52G_53F_54H_55C_67L_, Q9UKT9]",-0.151,-0.655,1.91,2.84
